# Compound activity from PubChem BioAssay.
# Rows were chosen to be rich in hits. Some 7.2% of all compounds tested hit in one or more screens of this group.
# SNCA expr inhib = inhibitors of alpha-synuclein (SNCA) gene expression; hit rate 0.17% among 140,000; Potency, µM (highest dose often 57.2 µM), for inactives: top-dose activity change, negative = inhibition, most hits filed as inhibitors; HEK-293 SNCA-luciferase knock-in, luminescence, 24 h; AID 1671194;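 further: plate controls were DMSO cells for no effect and cell-free wells for full effect; nearly all actives have a fitted effect of over 45% in size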
# HEK293 tox = HEK 293 cell cytotoxicity. hit rate 6.6% among 94,000. Potency, µM (highest dose often 115 µM), without a hit: at the highest dose activity change, negative = cytotoxicity, hits mostly inhibitors. HEK 293 viability, ATP luminescence (CellTiter-Glo), 48-72 h; further: nearly all actives have a fitted effect of over 60% in size
#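 250 HEK 293 cells/well; compound by pintool; incubated 48 or 72 hr at 37 degree Celsius; CellTiter-Glo added, 10 min RT, luminescence imaged.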
# Luciferase inh = blocks purified firefly luciferase enzyme activity; P08659; purified P. pyralis luciferase, luminescence, biochemical; Potency, µM (titrated, usually from 115 µM), most hits filed as inhibitors; hit rate 2.5% among 76,000; further: nearly all actives have a fitted effect of over 65% in size
#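 FLuc 10nM, D-luciferin 10uM, ATP 10uM, Mg acetate 10mM, Tris acetate pH 7.5, Tween/BSA; cpd qHTS; enzyme added last; CCD luminescence.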
# hNpr1 antagonist = blocks ANP-stimulated signaling of human Npr1 receptor. HEK293 hNpr1 GloSensor cGMP, ANP-stimulated luminescence. Potency, µM (highest dose often 46.3 µM), for inactives: at the top dose activity change, negative = inhibition, most hits filed as inhibitors. hit rate 1.6% among 76,000; calls by dose curve; further: nearly all actives have a fitted effect of over 60% in size
#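 HEK293 cells stably expressing human Npr1 and cGMP GloSensor pGS-40F, loaded 2 h with 2% GloSensor reagent, given compound 30 min at room temperature. Luminescence read before and 20 min after 0.1 nM hNppA.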
# NIH3T3 tox = NIH 3T3 cell cytotoxicity. NIH 3T3 viability, CellTiter-Glo ATP luminescence, 48-72 h. Potency, µM (series often up to 96.7 µM), inactives show at the highest dose activity change, negative = cytotoxicity, actives largely listed as inhibitors. hit rate 4.3% among 94,000; further: nearly all actives have a fitted effect of over 55% in size
#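 Cells were seeded at 400 per well, treated with pin-transferred compound, and kept 48 or 72 hr at 37 °C before CellTiter-Glo addition and luminescence imaging of cellular ATP.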
# SNCA viab count = counter-screen for SNCA expression inhibitors: cell viability. HEK-293-SNCA-luc viability, GF-AFC fluorescence, 24 h. Potency, µM (top dose mostly 57.1 µM), for inactives: at the top dose activity change, negative = cytotoxicity, actives largely listed as cytotoxic. hit rate 0.12% among 150,000. AID 1671193;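 further: 0% = DMSO-treated cells and -100% = medium-only wells without cells; nearly all actives have a fitted effect of over 30% in size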
#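 Cytotoxicity counterscreen: after 24 h compound treatment of genome-edited SNCA-luciferase HEK-293 cells, live-cell protease substrate GF-AFC read by fluorescence after 30 min; activity scaled between DMSO (0%) and medium-only (-100%), curves Hill-fitted.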
# The depositor's hits bear a star; i = inactive; u = inconclusive; x = no result given; ! = not confirmed by another sample; [ ] = dose if it differs, or a comment. Unless noted, the call rests on the fitted dose curve; in most records, active means well fitted curve in the direction sought with a large enough effect; inconclusive means small, poorly fitted or top-dose-only effect, or another doubt; inactive means no such curve, though single readings can be large; an effect the other way counts as inactive or inconclusive. Unless noted, on the % scale 0 is the no-effect control and ±100 the full control effect; potency means the concentration at half of the fitted maximal effect.
SMILES,SNCA expr inhib,HEK293 tox,Luciferase inh,hNpr1 antagonist,NIH3T3 tox,SNCA viab count
CCC(=O)N1CCc2c(C(=O)NCc3ccccc3F)cccc21,24.3%,-5.1%,i,-2.6%,u,3.5%
Cc1cc(CNC(=O)C(C)Cn2nc(C)nc2C)c2[nH]c(-c3ccccc3)c(C)c2c1 (stereo unspecified),14.9%,u,20µM*,-18.9%,u,-23.2%
O=C(NCc1cccc(Cl)c1)c1cc(-c2cccs2)c2cccn2n1,u,28.2µM*,x,x,u,u
O=S(=O)(Cc1ccccc1)N[C@H]1CO[C@H]2[C@@H]1OC[C@@H]2Nc1nccc(-c2cccc(F)c2)n1,u,31.6µM*,i,u,u,u
Cc1nnc2ccc(N3CCC(NC(=O)c4ccccc4)C3)nn12 (stereo unspecified),x,-11.8%[172 µM],x,x,-24.8%[138 µM],x
CCC(C)NC(=O)c1cc(-c2cccc(OC)c2)nc2c1cnn2C (stereo unspecified),x,100µM*!,x,x,u,x
Fc1ccccc1-c1nnc([C@H]2CCN(C3CCOCC3)C2)o1,92.7%[87.6 µM],i,70.8µM*,-1.1%[70.6 µM],1.1%[138 µM],-3.8%[87.6 µM]
NC(=O)[C@@H](Cc1ccccc1)NC(=O)[C@@H]1C[C@@H](NS(=O)(=O)c2cccs2)CCN1C(=O)CSCC(=O)O,-0.6%,-7.8%,i,6.0%,-16.6%,11.4%
CN1C[C@@H](NC(=O)c2ccc3c(c2)OCO3)C[C@H]1c1nc(-c2ccc3ccccc3c2)no1,-1.5%,79.4µM*,i,-18.9%,u,u
CC(C)NC(=O)c1cc(-c2ccc(Cl)nc2)nc2c1cnn2C,35.0%,u,x,x,22.4µM*,-1.2%
COc1ccc(NC(=O)CCC2CCN(S(=O)(=O)c3ccccc3C)CC2)c(OC)c1,-13.4%,u,x,x,u,-8.2%
CN1C[C@@H](NC(=O)CC(C)(C)CC(=O)O)C[C@H]1c1nc(-c2ccc3c(c2)OCO3)no1,34.1%[87.6 µM],2.0%[172 µM],50.1µM*,4.2%[70.6 µM],-0.5%[174 µM],3.4%[87.6 µM]
C#CCNC(=O)C1CCN(c2nccc(Nc3ccccc3Cl)n2)CC1,29.5%,u,x,x,44.7µM*,4.4%[12.5 µM]
COC(=O)c1cn([C@H]2CO[C@H]3[C@@H]2OC[C@@H]3NCc2ccccc2)nn1,-5.6%[87.6 µM],-0.4%[172 µM],i,-0.8%[70.6 µM],2.7%[174 µM],6.4%[87.6 µM]
CN(C)C(=O)Cc1c[nH]c2ncc(-c3cccnc3)cc12,-23.7%[87.6 µM],-28.8%[230 µM],i,-0.6%[70.6 µM],25.1µM*,9.8%[87.6 µM]
COc1cccc(-c2noc(CCCc3nc(-c4cccnn4)no3)n2)c1,51.0%,-3.2%,u,5.6%,-13.2%,-0.8%
C=CCNC(=O)Nc1nc2c(s1)C[C@]1(C)CC[C@@H]3[C@H](OC(=O)[C@H]3C)[C@H]1[C@@H]2C,138.4%[87.6 µM],u,15.8µM*,-18.7%[70.6 µM],-10.1%[174 µM],0.0%[87.6 µM]
O=C(NCc1ccc(F)cc1)c1ccc2nnc(-c3cc[nH]c3)n2c1,-11.5%[87.6 µM],-6.5%[172 µM],x,x,u,6.2%[87.6 µM]
COc1ccc2c(c1)CN(CC1CC1)C(=O)CCN2C(=O)C1CCC1,x,-24.4%,x,x,u,x
COc1ccc(C2(C(=O)NCc3cccc(Cl)c3)CCOCC2)cc1,x,-22.3%,x,x,-15.2%,x
Cc1nn2c(c1-c1ccccc1Oc1ccccc1)N(CC1CCOCC1)CCC2,u,u,i,-15.8%[70.6 µM],u,-11.7%[87.6 µM]
CCC(C)NC(=O)C(NC(=O)c1cccc(OC)c1)C1CCN(C(=O)c2cccc(C)c2)CC1 (stereo unspecified),-5.7%,i,i,6.4%,-8.5%,-2.5%
CN(C)C(=O)c1ccc(-c2ncc3c(n2)OCCN(Cc2ccc(F)cc2F)C3=O)cc1,102.7%[87.6 µM],u,44.7µM*,-7.7%[70.6 µM],-29.2%[138 µM],-0.8%[87.6 µM]
COc1ccc(C(=O)NCCn2ccn3nc(-c4cc(C)ccc4C)cc3c2=O)cc1,8.1%,-28.5%,i,-10.1%,-23.6%,-9.8%
